Test results: the supplement of paper PMC10849652
Targets with a hit are over-represented here; the source holds about 8,800 in all. About 0.5% of all pairs of compound and target were hits. Unmarked numbers belong to inactive results.

Compound: CC1=C2C(=CC=C1)N=C(N(C2=O)C3=CC=CC=C3C)CN4C=NC5=C(N=CN=C54)N
Experiment: log2 fold change, soluble protein after heating vs DMSO (PISA); higher = thermal stabilisation; K562 lysate, 10 uM; active = over 0.2 and 3.5 SD of the protein, either way, in both replicates (recomputed)
Outline: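 K562 pellets were dounce-homogenised in PBS pH 7.4 containing 1 mM MgCl2, and the crude extract, at 1 mg/mL protein, was exposed to 10 μM compound for 30 min. Aliquots were heated for 3 min across 48°C-58°C, pooled, brought to 0.5% NP-40 at 4°C and spun at 21,000xg for 90 min, with the supernatant taken as soluble protein. TMTpro 16plex LC-MS/MS with equalised channel sums quantified that protein. Values are log-two fold changes in thermal stability relative to solvent controls, taken from duplicates.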

Sequence of UniProt P41240 (P41240 whole entry, looked up): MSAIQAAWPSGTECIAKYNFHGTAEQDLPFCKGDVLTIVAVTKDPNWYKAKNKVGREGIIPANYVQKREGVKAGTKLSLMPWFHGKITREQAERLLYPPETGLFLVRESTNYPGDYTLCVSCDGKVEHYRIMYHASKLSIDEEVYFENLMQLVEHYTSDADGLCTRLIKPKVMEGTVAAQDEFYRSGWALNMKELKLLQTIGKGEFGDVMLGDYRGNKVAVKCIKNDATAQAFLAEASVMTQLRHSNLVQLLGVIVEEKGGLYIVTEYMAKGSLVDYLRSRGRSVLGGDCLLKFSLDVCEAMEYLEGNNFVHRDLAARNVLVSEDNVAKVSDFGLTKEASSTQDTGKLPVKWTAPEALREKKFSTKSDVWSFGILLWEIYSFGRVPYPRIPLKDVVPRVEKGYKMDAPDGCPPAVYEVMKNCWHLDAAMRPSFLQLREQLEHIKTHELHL
Sequence of UniProt O60762 (O60762 whole entry, looked up): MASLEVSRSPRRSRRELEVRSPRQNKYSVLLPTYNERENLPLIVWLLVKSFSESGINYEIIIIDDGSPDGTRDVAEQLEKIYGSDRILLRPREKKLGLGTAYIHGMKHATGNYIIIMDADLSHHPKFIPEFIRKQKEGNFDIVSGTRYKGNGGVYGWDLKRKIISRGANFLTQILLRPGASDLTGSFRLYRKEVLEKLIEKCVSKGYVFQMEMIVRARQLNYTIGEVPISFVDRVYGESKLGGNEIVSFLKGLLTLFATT
Sequence of UniProt Q14203 (Q14203 whole entry, looked up): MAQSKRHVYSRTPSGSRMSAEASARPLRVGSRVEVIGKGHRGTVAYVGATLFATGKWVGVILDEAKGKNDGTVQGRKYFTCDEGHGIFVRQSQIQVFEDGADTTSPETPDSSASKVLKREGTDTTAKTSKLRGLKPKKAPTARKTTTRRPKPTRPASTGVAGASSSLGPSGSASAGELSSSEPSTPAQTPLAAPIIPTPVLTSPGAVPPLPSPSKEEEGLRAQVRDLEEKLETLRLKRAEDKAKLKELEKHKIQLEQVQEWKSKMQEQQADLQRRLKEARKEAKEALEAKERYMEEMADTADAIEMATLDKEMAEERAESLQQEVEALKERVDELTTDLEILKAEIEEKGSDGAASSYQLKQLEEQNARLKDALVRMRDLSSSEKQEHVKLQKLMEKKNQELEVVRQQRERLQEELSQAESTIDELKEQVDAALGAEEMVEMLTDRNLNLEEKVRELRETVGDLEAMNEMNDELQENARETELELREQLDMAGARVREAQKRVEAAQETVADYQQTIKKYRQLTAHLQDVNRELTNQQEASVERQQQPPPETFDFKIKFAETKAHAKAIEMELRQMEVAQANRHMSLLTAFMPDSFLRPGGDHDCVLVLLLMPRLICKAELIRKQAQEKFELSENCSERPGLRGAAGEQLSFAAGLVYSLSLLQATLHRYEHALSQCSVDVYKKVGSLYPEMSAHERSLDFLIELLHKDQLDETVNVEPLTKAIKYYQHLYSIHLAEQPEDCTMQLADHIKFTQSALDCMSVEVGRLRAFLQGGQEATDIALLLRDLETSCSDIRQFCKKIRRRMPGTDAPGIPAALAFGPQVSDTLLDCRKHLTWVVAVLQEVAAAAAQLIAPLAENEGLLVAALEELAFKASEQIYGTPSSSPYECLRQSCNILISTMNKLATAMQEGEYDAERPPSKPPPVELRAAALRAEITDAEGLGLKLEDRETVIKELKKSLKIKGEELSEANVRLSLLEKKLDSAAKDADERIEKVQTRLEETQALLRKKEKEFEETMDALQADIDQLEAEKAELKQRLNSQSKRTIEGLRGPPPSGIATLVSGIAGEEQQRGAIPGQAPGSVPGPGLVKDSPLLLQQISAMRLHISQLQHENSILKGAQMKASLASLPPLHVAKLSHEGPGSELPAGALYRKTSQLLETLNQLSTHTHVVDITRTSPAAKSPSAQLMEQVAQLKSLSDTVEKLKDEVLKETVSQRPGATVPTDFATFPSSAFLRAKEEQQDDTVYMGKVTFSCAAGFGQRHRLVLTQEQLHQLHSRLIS
Sequence of UniProt P39880 (P39880 whole entry, looked up): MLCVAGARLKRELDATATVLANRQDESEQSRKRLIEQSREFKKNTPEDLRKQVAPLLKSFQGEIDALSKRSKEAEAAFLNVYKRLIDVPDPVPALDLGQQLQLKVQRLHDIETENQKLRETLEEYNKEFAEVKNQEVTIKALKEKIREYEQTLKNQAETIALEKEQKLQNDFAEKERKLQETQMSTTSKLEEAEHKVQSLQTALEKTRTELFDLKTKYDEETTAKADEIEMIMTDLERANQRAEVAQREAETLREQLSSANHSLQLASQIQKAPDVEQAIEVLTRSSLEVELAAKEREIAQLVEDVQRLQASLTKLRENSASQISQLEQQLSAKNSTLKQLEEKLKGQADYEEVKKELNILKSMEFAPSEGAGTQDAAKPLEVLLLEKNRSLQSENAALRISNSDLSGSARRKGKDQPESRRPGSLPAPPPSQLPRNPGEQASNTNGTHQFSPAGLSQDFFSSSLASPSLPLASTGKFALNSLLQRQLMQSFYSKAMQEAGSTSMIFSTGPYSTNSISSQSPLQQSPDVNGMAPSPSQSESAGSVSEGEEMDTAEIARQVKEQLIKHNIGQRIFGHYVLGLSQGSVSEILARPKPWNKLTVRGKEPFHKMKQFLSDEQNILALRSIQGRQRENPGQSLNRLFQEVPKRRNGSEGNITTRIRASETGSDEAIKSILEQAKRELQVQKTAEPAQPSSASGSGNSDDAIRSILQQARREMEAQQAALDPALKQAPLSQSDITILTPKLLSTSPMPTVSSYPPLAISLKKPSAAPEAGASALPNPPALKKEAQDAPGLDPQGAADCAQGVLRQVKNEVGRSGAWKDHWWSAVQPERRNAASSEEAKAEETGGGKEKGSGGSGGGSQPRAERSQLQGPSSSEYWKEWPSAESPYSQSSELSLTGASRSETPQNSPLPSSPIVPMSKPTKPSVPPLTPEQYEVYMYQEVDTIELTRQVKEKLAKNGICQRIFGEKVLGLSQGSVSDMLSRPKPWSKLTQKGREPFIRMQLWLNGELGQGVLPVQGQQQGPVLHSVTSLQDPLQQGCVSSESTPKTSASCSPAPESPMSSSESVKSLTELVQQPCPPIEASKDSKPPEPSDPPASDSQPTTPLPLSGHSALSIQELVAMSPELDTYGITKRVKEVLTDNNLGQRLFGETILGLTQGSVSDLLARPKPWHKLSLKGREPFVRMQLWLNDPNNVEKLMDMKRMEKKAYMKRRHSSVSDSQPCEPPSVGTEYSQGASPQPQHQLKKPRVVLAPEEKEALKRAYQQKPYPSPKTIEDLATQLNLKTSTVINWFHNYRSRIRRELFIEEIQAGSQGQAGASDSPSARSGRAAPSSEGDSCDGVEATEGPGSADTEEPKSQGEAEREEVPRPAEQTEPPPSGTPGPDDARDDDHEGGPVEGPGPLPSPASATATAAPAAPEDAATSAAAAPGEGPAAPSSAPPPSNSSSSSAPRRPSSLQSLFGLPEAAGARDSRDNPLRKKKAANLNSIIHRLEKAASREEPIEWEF
Sequence of UniProt Q99828 (Q99828 whole entry, looked up): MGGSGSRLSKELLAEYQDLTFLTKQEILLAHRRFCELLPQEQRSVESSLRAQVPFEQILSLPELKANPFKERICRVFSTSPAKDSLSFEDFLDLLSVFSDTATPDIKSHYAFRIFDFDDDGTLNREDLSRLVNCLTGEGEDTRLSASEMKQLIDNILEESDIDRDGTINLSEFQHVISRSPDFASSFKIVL
Sequence of UniProt Q9Y2V7 (Q9Y2V7 whole entry, looked up): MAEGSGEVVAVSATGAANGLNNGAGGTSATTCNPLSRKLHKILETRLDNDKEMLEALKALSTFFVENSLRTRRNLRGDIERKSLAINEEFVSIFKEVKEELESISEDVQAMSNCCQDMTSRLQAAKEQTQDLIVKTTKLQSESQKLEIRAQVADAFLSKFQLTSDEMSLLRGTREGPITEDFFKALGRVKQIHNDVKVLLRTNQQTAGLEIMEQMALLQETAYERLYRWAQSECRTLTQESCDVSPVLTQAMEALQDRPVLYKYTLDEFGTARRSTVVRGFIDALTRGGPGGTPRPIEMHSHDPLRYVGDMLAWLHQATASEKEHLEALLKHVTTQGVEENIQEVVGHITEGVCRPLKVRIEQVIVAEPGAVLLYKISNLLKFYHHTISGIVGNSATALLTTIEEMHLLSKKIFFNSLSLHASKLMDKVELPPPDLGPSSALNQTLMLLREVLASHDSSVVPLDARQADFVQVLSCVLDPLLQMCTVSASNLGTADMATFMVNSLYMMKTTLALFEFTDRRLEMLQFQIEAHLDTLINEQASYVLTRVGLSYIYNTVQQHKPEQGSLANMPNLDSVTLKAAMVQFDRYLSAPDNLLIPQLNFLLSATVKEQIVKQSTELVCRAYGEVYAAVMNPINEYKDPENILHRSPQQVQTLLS
Sequence of UniProt Q9UHD1 (Q9UHD1 whole entry, looked up): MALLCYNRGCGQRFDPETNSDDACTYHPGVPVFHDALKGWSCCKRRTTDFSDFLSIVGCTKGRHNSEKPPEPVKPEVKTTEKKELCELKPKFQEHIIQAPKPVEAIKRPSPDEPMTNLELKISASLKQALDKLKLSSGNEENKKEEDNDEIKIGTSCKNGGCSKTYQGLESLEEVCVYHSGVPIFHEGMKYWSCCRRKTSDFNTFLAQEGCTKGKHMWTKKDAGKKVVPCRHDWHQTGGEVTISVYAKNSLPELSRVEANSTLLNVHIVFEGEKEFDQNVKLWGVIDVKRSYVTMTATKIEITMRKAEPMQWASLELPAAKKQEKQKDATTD
Sequence of UniProt Q9H467 (Q9H467 whole entry, looked up): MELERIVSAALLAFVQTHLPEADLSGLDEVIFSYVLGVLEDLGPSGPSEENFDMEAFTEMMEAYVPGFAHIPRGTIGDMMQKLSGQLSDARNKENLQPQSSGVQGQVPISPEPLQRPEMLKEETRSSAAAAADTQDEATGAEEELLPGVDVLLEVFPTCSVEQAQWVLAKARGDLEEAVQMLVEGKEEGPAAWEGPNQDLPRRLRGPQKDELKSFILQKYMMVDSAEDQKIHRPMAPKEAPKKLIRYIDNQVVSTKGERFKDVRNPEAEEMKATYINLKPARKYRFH

Target | log2 fold change
DEF6 (UniProt Q9H4E7) | -0.027
DCTN1 (UniProt Q14203) | -0.009
CUEDC2 (UniProt Q9H467) | -0.017
CHEK2 (UniProt O96017) | -0.016
DNAAF5 (UniProt Q86Y56) | -0.005
CNOT6L (UniProt Q96LI5) | -0.013
CIB1 (UniProt Q99828) | -0.039
CLPB isoform 2 (UniProt Q9H078) | 0
CMPK2 (UniProt Q5EBM0) | -0.024
CTPS1 (UniProt P17812) | -0.029
COG6 (UniProt Q9Y2V7) | 0.029
CUX1 isoform 3 (UniProt P39880) | 0.031
DIAPH3 (UniProt Q9NSV4) | -0.035
CTNND1 isoform 3 (UniProt O60716) | 0.058
CHML (UniProt P26374) | 0.01
DNM2 (UniProt P50570) | 0.035
CHORDC1 (UniProt Q9UHD1) | -0.01
CSK (UniProt P41240) | -0.019
DPM1 (UniProt O60762) | 0.022
CKAP5 (UniProt Q14008) | 0.01
DES (UniProt P17661) | 0.062
DMXL1 (UniProt Q9Y485) | 0
DGCR8 (UniProt Q8WYQ5) | 0.004
